Test results taken from PubChem BioAssay (EPA / NIEHS).
Results filed as inconclusive are left out. Active and inactive are the calls of the source. Rule for the calls: active = hit-call score of the fitted dose curve at least 0.9, where 1 is the maximum; inconclusive = response in the unintended direction; inactive = score below 0.9.

Read-out: xenobiotic metabolism (CYP1A1), CYP1A1 (gene 1543)
Assay: CLD_CYP1A1_48hr: CellzDirect (CLD) Gene Expression Assay for xenobiotic metabolism (CYP1A1) at 48 hours (AID 2283705)
Method: CLD_48hr is a cell-based, multiplexed-readout assay that uses hepatocyte, a human liver primary cell, with measurements taken at 48 hours after chemical dosing in a 96-well plate.CLD_CYP1A1_48hr is one of 16 assay component(s) measured or calculated from the CLD_48hr assay. It is designed to make measurements of mRNA induction, a form of inducible reporter, as detected with chemiluminescence signals by Quantitative Nuclease Protection Assay (qNPA) technology.Data from the assay component CLD_CYP1A1_48hr was analyzed at the endpoint, CLD_CYP1A1_48hr, in the positive analysis fitting direction relative to DMSO as the negative control and baseline of activity. Using a type of inducible reporter, gain-of-signal activity can be used to understand changes in the reporter gene as they relate to the gene CYP1A1. Furthermore, this assay endpoint can be referred to as a primary readout. To generalize the intended target to other relatable targets, this assay endpoint is annotated to the cyp intended target family, where subfamily is xenobiotic metabolism.
Human hepatocyte cultures were treated daily for two consecutive days with fresh dosing solutions containing appropriate concentrations of the 320 ToxCast chemicals (chemical identities were blinded to CellzDirect and other ToxCast collaborators), vehicle control (0.2% DMSO), and positive control inducers as summarized in Table 1. Due to the large number of treatment groups and chemicals examined, the ToxCast chemicals were divided into two groups (spanning two independent cultures of hepatocytes from separate donor preparations (Hu778: ToxCast plates 1 and 2; Hu776: ToxCast plates 3 and 4). Each preparation of human hepatocyte cultures was treated with respective vehicle control, medium only control, set of six positive controls/reference chemicals for the five hepatic receptor pathways, and a subset of eight of the ToxCast chemicals (indoxacarb, pyrithiobac-sodium, norflurazon, cyhalofop-butyl, methomyl, thiram, acetochlor, and propiconazole). These replicate data, coupled with internal replicates designed within the blinded ToxCast chemical library, provided additional data to evaluate interindividual differences between hepatocyte preparations and their potential impact on chemical profiles.Cell morphology and integrity were evaluated using phase-contrast microscopy as an indicator of hepatocyte cell health (Tyson & Green, 1987). Cultures for each treatment group (i.e., media, vehicle [0.2% DMSO], positive control inducers [multiple concentrations], and the ToxCast chemicals [multiple concentrations]) were observed and cell morphology was assessed relative to vehicle control cultures at each harvest time point (0, 6, 24, or 48 h). […] Images were evaluated at the conclusion of the study to assess changes in cell integrity and account for the effects of chemical exposure on uncharacteristic changes in concentration-dependent gene expression profiles. The results from these determinations of apparent cytotoxicity were annotated (yes/no) alongside the corresponding qNPA data for reference.At the conclusion of each treatment period, hepatocyte cultures (96-well) were washed with 1 volume of HBSS, lysed by addition of 25 ul ArrayPlate lysis buffer (HTG, Tucson, AZ), and 70 ul/well of Denaturation Oil, denatured by incubation at 95C for 10 min, and frozen at approximately -70C until analysis by nuclease protection assay (qNPA) (Roberts et al., 2007). For qNPA analysis, cell lysates were thawed at 50C for approximately 30 min, qNPA probes were added, and samples were incubated at 95C for 10 min to begin the detection process by denaturing the target RNA, dissociating the duplexes and secondary structure hybridization. At the conclusion of the hybridization period, S1 nuclease reagent was added to each sample to digest all nonprotected nucleotides at 50C for 60-90 min. […]

**Q.** How did the AC50 turn out when `COc1ccc(C(=CC(=O)N2CCOCC2)c2ccc(Cl)cc2)cc1OC` was run?
**A.** 4.77 µM (active)

**Q.** Which AC50 does the source give for `CON=C(C(=O)OC)c1ccccc1CON=C(C)c1cccc(C(F)(F)F)c1` here?
**A.** 20 µM (active)

**Q.** How did the AC50 turn out when `Nc1c(Cl)cc([N+](=O)[O-])cc1Cl` was run?
**A.** 4.01 µM (active)

**Q.** How did the outcome turn out when `CNC(=O)ON=C(SC)C(=O)N(C)C` was run?
**A.** inactive

**Q.** How did the outcome turn out when `CC(=NC#N)N(C)Cc1ccc(Cl)nc1` was run?
**A.** inactive

**Q.** `CCOP(=O)(OCC)Oc1cc(C)nc(C(C)C)n1` was tested. Which outcome did it give?
**A.** inactive

**Q.** `CN1COCN(Cc2cnc(Cl)s2)C1=N[N+](=O)[O-]` was tested. Which outcome did it give?
**A.** inactive

**Q.** `COP(=O)(OC)OC(Br)C(Cl)(Cl)Br` (stereo not given) was tested. Which outcome did it give?
**A.** inactive

**Q.** Which AC50 does the source give for `CCOP(=S)(Oc1cnc(C(C)(C)C)nc1)OC(C)C` (stereo not given) here?
**A.** 3.91 µM (active)

**Q.** For `COP(=O)(NC(C)=O)SC` (stereo not given), which outcome is on record?
**A.** inactive

**Q.** `CC(C)[C@H](C(=O)O[C@H](C#N)c1cccc(Oc2ccccc2)c1)c1ccc(Cl)cc1` was tested. Which AC50 did it give?
**A.** 20 µM (active)

**Q.** `Cc1cc(C2CC2)nc(Nc2ccccc2)n1` was tested. Which outcome did it give?
**A.** inactive

**Q.** Which outcome does the source give for `CCc1cnc(C2=NC(C)(C(C)C)C(=O)N2)c(C(=O)O)c1` (stereo not given) here?
**A.** inactive

**Q.** How did the outcome turn out when `CC(COc1ccc(Oc2ccccc2)cc1)Oc1ccccn1` (stereo not given) was run?
**A.** inactive

**Q.** With `C#CC(C)(C)NC(=O)c1cc(Cl)cc(Cl)c1` as the compound, how does the outcome read?
**A.** inactive

**Q.** How did the AC50 turn out when `CCCCN(CC)c1c([N+](=O)[O-])cc(C(F)(F)F)cc1[N+](=O)[O-]` was run?
**A.** 20 µM (active)

**Q.** With `Nc1nc(N)nc(NC2CC2)n1` as the compound, how does the AC50 read?
**A.** 11.6 µM (active)

**Q.** For `CC(C)N(C(=O)SCC(Cl)=C(Cl)Cl)C(C)C`, which outcome is on record?
**A.** inactive

**Q.** Which AC50 does the source give for `CCOP(=S)(OCC)Oc1ccc2c(C)c(Cl)c(=O)oc2c1` here?
**A.** 1.89 µM (active)

**Q.** With `CC(C)=CC1C(C(=O)OCN2C(=O)C3=C(CCCC3)C2=O)C1(C)C` (stereo not given) as the compound, how does the outcome read?
**A.** inactive

**Q.** For `CSc1nc(NC(C)C)nc(NC(C)C)n1`, which AC50 is on record?
**A.** 20 µM (active)

**Q.** How did the AC50 turn out when `CSC1=N[C@@](C)(c2ccccc2)C(=O)N1Nc1ccccc1` was run?
**A.** 20 µM (active)

**Q.** With `CC1=NNC(=O)N(/N=C/c2cccnc2)C1` as the compound, how does the AC50 read?
**A.** 3.97 µM (active)

**Q.** For `CN(C)C(=O)Nc1cccc(C(F)(F)F)c1`, which AC50 is on record?
**A.** 7.21 µM (active)

**Q.** Which AC50 does the source give for `N#CSCSC#N` here?
**A.** 7.26 µM (active)

**Q.** For `CCC(CC)Nc1c([N+](=O)[O-])cc(C)c(C)c1[N+](=O)[O-]`, which outcome is on record?
**A.** inactive

**Q.** With `CCNc1nc(Cl)nc(NC(C)(C)C#N)n1` as the compound, how does the outcome read?
**A.** inactive

**Q.** For `CNc1cnn(-c2cccc(C(F)(F)F)c2)c(=O)c1Cl`, which AC50 is on record?
**A.** 5.37 µM (active)

**Q.** With `C=C(C)[C@H]1Cc2c(ccc3c2O[C@@H]2COc4cc(OC)c(OC)cc4[C@@H]2C3=O)O1` as the compound, how does the AC50 read?
**A.** 2 µM (active)

**Q.** How did the AC50 turn out when `CCC(=O)Nc1ccc(Cl)c(Cl)c1` was run?
**A.** 4.64 µM (active)

**Q.** For `CCCCSP(=O)(SCCCC)SCCCC`, which AC50 is on record?
**A.** 4.08 µM (active)

**Q.** Which outcome does the source give for `CCCCOC(=O)[C@@H](C)Oc1ccc(Oc2ccc(C#N)cc2F)cc1` here?
**A.** inactive

**Q.** How did the outcome turn out when `CCOC(=O)CC(SP(=O)(OC)OC)C(=O)OCC` (stereo not given) was run?
**A.** inactive

**Q.** For `C[Si](Cn1cncn1)(c1ccc(F)cc1)c1ccc(F)cc1`, which AC50 is on record?
**A.** 0.727 µM (active)

**Q.** `FC(F)C(F)(F)OCC(Cn1cncn1)c1ccc(Cl)cc1Cl` (stereo not given) was tested. Which AC50 did it give?
**A.** 8.06 µM (active)

**Q.** How did the outcome turn out when `Cc1nn(-c2cc(NS(C)(=O)=O)c(Cl)cc2Cl)c(=O)n1C(F)F` was run?
**A.** inactive

**Q.** How did the outcome turn out when `CCOP(=S)(OCC)OC(Cl)C(Cl)(Cl)Cl` (stereo not given) was run?
**A.** inactive

**Q.** `COP(=O)(OC)SCn1c(=O)oc2cc(Cl)cnc21` was tested. Which outcome did it give?
**A.** inactive

**Q.** Which AC50 does the source give for `CCOP(=S)(OCC)Oc1cc(C)nc(C(C)C)n1` here?
**A.** 4.2 µM (active)

**Q.** `CCCSP(=O)(OCC)Oc1ccc(Br)cc1Cl` (stereo not given) was tested. Which outcome did it give?
**A.** inactive
